Source: PubChem BioAssay (NCATS)
Records with an inconclusive call do not appear. Active and inactive are the calls of the source. Calls follow the shape of the dose curve; as a rule, active = well fitted curve in the direction sought with a large enough effect; inconclusive = small, poorly fitted or top-dose-only effect, or another doubt; inactive = no such curve, though single readings can be large; an effect the other way counts as inactive or inconclusive.
Potency is read from the fitted curve at half-maximal effect.

Experiment: MultiTox-Fluor Cytotoxicity Assay - LYMP1-003 - Dead Cells (AID 961);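 also: cells exposed to compound for 16 h at 37 °C; nearly all actives have a fitted effect of over 70% in size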
Conditions: LYMP1-003 lymphoblastoid cells, dead-cell protease fluorescence; series mostly up to 92.2 µM
In short: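 Human lymphoblastoid LYMP1-003 cells (2500/well) were treated with compounds for 16 hr at 37 C in complete medium. Dead-cell protease release was read by bis-AAF-R110 fluorescence (Ex/Em 485/520). AC50 came from Hill fits, normalized to DMSO and 15 uM tetraoctylammonium bromide.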
In the case of `CN(C)c1ccc(C(=C2C=CC(=[N+](C)C)C=C2)c2ccc(N(C)C)cc2)cc1`, the Potency is reported as 10 µM (active).
For `CCCCCCCCCCCCCCCC[n+]1ccccc1`, the Potency was 20 µM (active).
For `CC[n+]1c(-c2ccccc2)c2cc(N)ccc2c2ccc(N)cc21`, the Potency was 39.8 µM (active).

Experiment: Cell Viability - LYMP1-003 - Assay at 40 hr (AID 964); also: nearly all actives have a fitted effect of over 60% in size
Conditions: LYMP1-003 lymphoblastoid viability; series mostly up to 92.2 µM
In short: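 Viability is taken as cellular ATP, read by CellTiter-Glo luminescence after 40 h of compound exposure at 37 C. Cells: human lymphoblastoid line LYMP1-003 at 2500/well; AC50 values derived by Hill-equation fitting of concentration-response data.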
In the case of `Oc1ccc(Cl)cc1Cc1cc(Cl)ccc1O`, the Potency is reported as 25.1 µM (active).
In the case of `Oc1ccc(Cl)cc1Sc1cc(Cl)ccc1O`, the Potency is reported as 31.6 µM (active).
For `CC[n+]1c(-c2ccccc2)c2cc(N)ccc2c2ccc(N)cc21`, the Potency was 6.31 µM (active).
